High-throughput results: PubChem, National Center for Advancing Translational Sciences (NCATS)
This is a sample that favours compounds with a hit; in the whole collection about 2.7% have one here.
KDM5B inhibitor: inhibitors of human KDM5B histone demethylase. Q9UGL1. KDM5B demethylase, FDH-coupled NADH fluorescence (FDH is formaldehyde dehydrogenase). Potency, µM (top dose mostly 57.7 µM), actives largely listed as inhibitors. 220,000 compounds, 2.6% hits. AID 1347165; note: potency is the fitted concentration of half-maximal effect; 0% is about no effect; nearly all actives have a fitted effect of over 70% in size
Target sequence (Q9UGL1 whole entry, looked up): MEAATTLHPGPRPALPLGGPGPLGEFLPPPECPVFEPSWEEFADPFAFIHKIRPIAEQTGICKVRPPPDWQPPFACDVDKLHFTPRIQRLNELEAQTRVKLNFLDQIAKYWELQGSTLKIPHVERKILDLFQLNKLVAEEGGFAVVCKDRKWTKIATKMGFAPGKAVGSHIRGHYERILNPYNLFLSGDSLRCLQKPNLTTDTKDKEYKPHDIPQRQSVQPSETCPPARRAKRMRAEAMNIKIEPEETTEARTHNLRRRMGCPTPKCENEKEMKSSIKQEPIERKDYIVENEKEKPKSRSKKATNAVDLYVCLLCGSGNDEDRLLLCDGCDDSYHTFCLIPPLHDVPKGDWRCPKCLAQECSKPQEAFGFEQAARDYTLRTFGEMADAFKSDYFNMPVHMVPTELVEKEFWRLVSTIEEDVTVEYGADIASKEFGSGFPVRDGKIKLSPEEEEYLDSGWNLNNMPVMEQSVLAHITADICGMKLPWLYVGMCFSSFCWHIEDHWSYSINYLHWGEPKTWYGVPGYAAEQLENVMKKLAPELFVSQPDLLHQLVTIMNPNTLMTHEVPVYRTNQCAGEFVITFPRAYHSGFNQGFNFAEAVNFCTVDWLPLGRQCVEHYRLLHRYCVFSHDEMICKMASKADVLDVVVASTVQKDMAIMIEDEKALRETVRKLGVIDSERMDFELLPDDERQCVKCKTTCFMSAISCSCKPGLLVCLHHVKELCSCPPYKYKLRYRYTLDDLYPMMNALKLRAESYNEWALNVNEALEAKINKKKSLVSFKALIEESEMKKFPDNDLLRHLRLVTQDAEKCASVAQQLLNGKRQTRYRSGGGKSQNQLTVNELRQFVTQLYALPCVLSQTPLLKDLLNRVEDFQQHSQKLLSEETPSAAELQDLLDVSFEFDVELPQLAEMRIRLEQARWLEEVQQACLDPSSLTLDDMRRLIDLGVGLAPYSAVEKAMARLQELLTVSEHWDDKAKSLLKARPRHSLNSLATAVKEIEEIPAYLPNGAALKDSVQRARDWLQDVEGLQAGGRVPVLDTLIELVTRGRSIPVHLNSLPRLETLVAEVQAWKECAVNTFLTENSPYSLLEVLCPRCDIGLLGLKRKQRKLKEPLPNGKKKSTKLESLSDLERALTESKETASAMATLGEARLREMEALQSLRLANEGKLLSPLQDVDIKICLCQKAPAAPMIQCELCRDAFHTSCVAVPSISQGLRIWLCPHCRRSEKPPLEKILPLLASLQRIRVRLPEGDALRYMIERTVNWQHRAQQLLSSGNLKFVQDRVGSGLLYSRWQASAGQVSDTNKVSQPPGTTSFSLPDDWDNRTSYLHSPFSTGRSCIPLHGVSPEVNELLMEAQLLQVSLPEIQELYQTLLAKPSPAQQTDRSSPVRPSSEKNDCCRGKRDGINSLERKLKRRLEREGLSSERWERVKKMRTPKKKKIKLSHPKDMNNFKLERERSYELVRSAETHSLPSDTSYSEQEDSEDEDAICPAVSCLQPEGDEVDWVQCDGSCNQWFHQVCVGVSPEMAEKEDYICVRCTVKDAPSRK
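Coupled FDH/NAD⁺ fluorescence readout. KDM5BΔAP 200 nM final; compound titration, 10 min RT preincubation; substrate mix 12.5 µM H3K4me3, 25 µM 2-OG, 50 µM Fe(II), 100 µM ascorbate, 0.25 mM NAD⁺, 0.25 U/mL FDH; ΔRFU over 30 min.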
IP6K1 inh: inhibitors of human IP6K1 | 140,000 compounds, 0.81% hits | Q92551 | IP6K1 kinase, ADP-Glo luminescence, 2 h; active compounds read low | AID 1645851 | activity change, % (series mostly up to about 58 µM); in the data active = activity change below about -25%; note: % is set by controls: 0 for no effect and ±100 for the full control effect
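ADP-Glo luminescence measures ADP made by human IP6K1 during a 2 h RT reaction with ATP/IP6 (mix at 1.3 mM/130 uM); top library doses 57.5 and 19.1 uM final.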
IP6K1 conf: human IP6K1 inhibition, confirmatory. Potency, µM (highest dose often 49 µM), inactives show at the highest dose activity change, negative = inhibition, most hits filed as inhibitors. recombinant IP6K1 kinase, ADP-Glo luminescence, 2 h. AID 1645852. shares compounds with IP6K1 inh. 1,200 compounds, 13% hits; note: potency is the fitted concentration of half-maximal effect; % is set by controls: 0 for no effect and ±100 for the full control effect; nearly all actives have a fitted effect of over 65% in size
Starred values were filed as active, the others as inactive. Unless noted, calls come from the whole dose curve; as a rule, active = well fitted inhibition curve with a large enough effect; inconclusive = small, poorly fitted or top-dose-only effect; inactive = no such curve, though single readings can be large or run the other way.

Screening COc1ccccc1Nc1nc(N)c(C(=O)c2ccc(Cl)cc2)s1 returned KDM5B inhibitor inactive.
For Cc1cn2nc(C(=O)NCc3ccccn3)cc2c(=O)[nH]1 the results were KDM5B inhibitor inconclusive and IP6K1 inh -11.
Screening COc1ccc(C(=O)N2CCCN(c3cc(-c4ccccc4)[nH]n3)CC2)cc1F returned KDM5B inhibitor inactive and IP6K1 inh 5.
Screening CCN(Cc1nc2cc(Cl)ccc2c(=O)[nH]1)C(=O)CNC(=O)c1ccc(C(C)(C)C)cc1 returned KDM5B inhibitor inactive.
Screening CC(C)NC(=O)NC(=O)CN(C)Cc1ccccc1 returned KDM5B inhibitor inactive.
Screening O=C(NCCNc1cccnc1)C1CCC(=O)N(CCc2ccc(Cl)cc2)C1 (stereo not given) returned KDM5B inhibitor inconclusive and IP6K1 inh 8.
`O=C(C1CCN(Cc2ccccc2-c2cccnc2)CC1)N1CCC(c2ccccc2)CC1` gave IP6K1 inh 11.
For CN(Cc1ccccc1Br)C(=O)Cn1c(Cl)nc2c1c(=O)n(C)c(=O)n2C the results were KDM5B inhibitor inactive.
CCS(=O)(=O)Nc1ccc(C(=O)N2CCN(C(C)=O)CC(O)C2)cc1 (stereo not given) was read as KDM5B inhibitor inactive and IP6K1 inh -5.
Screening CCOc1cc(C#N)c(NC(=O)c2ccc(OC)c(S(=O)(=O)N(CC)CC)c2)cc1OCC returned KDM5B inhibitor inactive.
C/C(=N/NC(=O)C(C)C)c1cc(C)c(C)cc1C was read as KDM5B inhibitor inactive.
For CCOc1ccccc1NC(=O)N1CCC(n2c(C)cnc2-c2cccnc2)C1 (stereo not given) the results were IP6K1 inh 7.
Screening CCCCn1c(=O)c(C(=O)N2CCN([S+](=O)([O-])c3ccc(C)cc3)CC2)nc2cccnc21 returned IP6K1 inh 22.
O=C(CNC(=O)c1ccc(-c2cnc3ccccc3c2)cc1)NCc1ccccc1F was read as IP6K1 inh -1.
CCOc1ccc(CN(Cc2ccccc2)Cc2cc(=O)n3ccc(C)cc3n2)cc1 was read as KDM5B inhibitor inactive.
For CC(=O)Nc1c(-c2cc(=O)oc3cc(C)c(Cl)cc23)oc2ccccc12 the results were KDM5B inhibitor inactive.
COc1cccc(NC(=O)CSCc2cc(=O)c3ccc(C)c(C)c3[nH]2)c1 was read as KDM5B inhibitor inactive, IP6K1 inh -37* and IP6K1 conf inconclusive.
For COC(=O)c1c(NC(=O)COc2ccc(OC)cc2)sc2c1CCC(C)C2 (stereo not given) the results were KDM5B inhibitor inconclusive, IP6K1 inh -38* and IP6K1 conf -12%.
`Cc1ccc2nc(-c3ccco3)c(Nc3ccc4c(c3)OCCO4)n2c1` gave KDM5B inhibitor inactive, IP6K1 inh -28* and IP6K1 conf 16%.
For CN(C)c1ccc(C2CC(c3c(O)n(C4CCCCC4)c(=O)[nH]c3=O)=Nc3ccccc3S2)cc1 (stereo not given) the results were KDM5B inhibitor inconclusive, IP6K1 inh -32* and IP6K1 conf 16%.
Screening CN1CCN(CCCNC(=O)CCC[C@@H]2[C@H]3CCCN4CCC[C@@H](CN2Cc2ccccc2)[C@@H]34)CC1 returned KDM5B inhibitor inactive and IP6K1 inh -11.
`CCc1noc(-c2nc(-c3ccc(OC)cc3)no2)n1` gave KDM5B inhibitor inactive and IP6K1 inh 5.
CC(C)(C)NC(=O)/C(=C\c1ccc(-c2ccc(Cl)cc2Cl)o1)NC(=O)c1ccccc1 was read as KDM5B inhibitor inactive.
COc1ccccc1C(=O)N1CCC(N2C(=O)c3c(c(C)nn3-c3ccccc3)C2C)C1 (stereo not given) was read as IP6K1 inh 2.
`O=C(c1ccc(Cl)s1)N1CCN(c2ncccn2)CC1` gave KDM5B inhibitor inactive.
`O=C1CCC2(CCCO2)CCN1Cc1cccc(F)c1F` (stereo not given) gave KDM5B inhibitor inactive, IP6K1 inh -31* and IP6K1 conf -9%.
c1ccc(OCc2noc(-c3ccc(NCC4CCCCO4)nc3)n2)cc1 (stereo not given) was read as KDM5B inhibitor inconclusive and IP6K1 inh 13.
For Cc1cc(C)c2nc(C)cc(Nc3cccc(C(=O)O)c3)c2c1 the results were KDM5B inhibitor inconclusive, IP6K1 inh -25* and IP6K1 conf -8%.
Screening CCc1nnc(NC(=O)c2nc(S(C)(=O)=O)ncc2Cl)s1 returned KDM5B inhibitor inconclusive, IP6K1 inh -35* and IP6K1 conf -10%.
`O=S(=O)(NCc1ccc(Cl)cc1)c1ccc(N2CCCCS2(=O)=O)cc1` gave KDM5B inhibitor inactive and IP6K1 inh 20.
For CN(c1cc(=O)c2ccnc(Nc3ccc(F)c(Cl)c3)c2o1)C1CCOCC1 the results were KDM5B inhibitor 28µM*, IP6K1 inh -25* and IP6K1 conf 20%.
`O=C(Nc1cccc(CO)c1)c1cn(Cc2ccccc2)nc1-c1ccc(Cl)cc1` gave KDM5B inhibitor inactive.
